In PubChem BioAssay AID1986 (Sanford-Burnham Center for Chemical Genomics, 2009) one finds inhibition data, which are given here for 42 compounds.

This assay can be described thus: inhibitors of HIV fusion peptide binding, primary screen, biochemical, uHTS, fluorescence dequenching (AID 1986). Particulars: cell-free peptide binding, 30 min, stronger effect = higher value.
The mark [1] stands for this setting: measured here: repeat confirmation average inhibition, at 18.6 µM.

The whole screen tested about 290,000 compounds, of which about 890 (0.31%) were called active. This is one part of a sample in which actives are shown more often than they occur. Rule as the data show it: active = inhibition mostly above about 52% (no sharp cut-off); inactive = mostly below about 76%.

As for `Cc1ccc(Nc2c(-c3ccccn3)nc3cc(C)ccn23)cc1`, where the note is “at 20 µM”, the inhibition (commonly the drop in the measured response relative to a control, in per cent) is 0.3% (inactive).

For the compound `Cc1cc(C)c2nc(N3CCC(C(=O)NCCCN4CCCC4=O)CC3)sc2c1`, the inhibition (at 20 µM) is -0.6% (inactive).

Regarding `CCc1ccccc1N(C(=O)CCC(=O)Nc1cc(C)on1)C(C(=O)NC1CCCC1)c1ccco1` (stereo not given), the inhibition (at 20 µM) is 0.8% (inactive).

As for `CCOc1ccc(-c2nn(-c3ccccc3)cc2/C=C2\SC(=S)N(C3CCS(=O)(=O)C3)C2=O)cc1` (stereo not given), the inhibition reads like this: (at 20 µM) 78.9% (active); under setting [1], 85%.

Turning to `C=CCCC(=O)N1CCC(n2nccc2NC(=O)CCCc2ccccc2)CC1`, the inhibition (at 20 µM) is -2.2% (inactive).

In the case of `O=Cc1ccc2noc(-c3ccc(Cl)cc3)c2c1`, the inhibition (at 20 µM) was 28.2% (inactive).

As for `CCCCC[C@H](O)/C=C/[C@@H]1[C@@H](C/C=C\CCCC(=O)O)[C@H]2CO[C@@H]1C2`, the inhibition (at 20 µM) is 3.4% (inactive).

As to `COc1cc(/C=C(\C#N)C(=O)NCC2CCCO2)ccc1OC(C)C` (stereo not given), the inhibition (at 20 µM) is -1.4% (inactive).

With `COC(=O)Cn1ncc(N2C3CC(CC(C)(C)C3)C2C)c(Cl)c1=O` (stereo not given), where the note is “at 20 µM”, the inhibition was 1.1% (inactive).

`CC(=O)N(C(C)=O)N1C(=O)c2cccc3c(N4CCOCC4)ccc(c23)C1=O`: the inhibition (at 20 µM) is 100% (active).

For `Cc1cccc(N=Nc2c(O)[nH]c3ccc(Br)cc23)c1`, for the setting “at 20 µM”, the inhibition was 13.9% (inactive).

For the compound `Cc1ccc(NC(=O)CN2C(=O)S/C(=C/c3ccc(-c4cccc(C(=O)O)c4)o3)C2=O)cc1`, the inhibition (at 20 µM) is 79.5% (active).

Turning to `NC1=NC[C@H](CC2CCCCC2)N1CCc1cc(C(F)(F)F)cc(C(F)(F)F)c1`, the inhibition (at 20 µM) was 0.6% (inactive).

Consider `COc1ccccc1N1C(=O)C2C(C(=O)c3ccccc3)=NN(c3ccccc3OC)C2C1=O` (stereo not given), for which the inhibition was 59.5% (inactive) (at 20 µM) and 13.2% under setting [1].

Take `CC(=O)Nc1sc(N/N=C/c2ccc(C)cc2)nc1-c1ccc(C)cc1`: the inhibition (at 20 µM) was -3% (inactive).

As for `N#C/C(=C\c1ccc(N2CCOCC2)o1)C(=O)NCC1CCCO1` (stereo not given), the inhibition reads like this: (at 20 µM) 118% (active); under setting [1], 68%.

Regarding `C/C(CC(=O)Nc1ccc(Cl)c(C(F)(F)F)c1)=N\NC(=O)c1cc2ccccc2cc1O`, the inhibition (at 20 µM) was 67.3% (active).

As for `O=C(O)CCCN1C(=O)/C(=C/C=C/c2ccco2)SC1=S`, the inhibition reads like this: (at 20 µM) 55.6% (inactive); under setting [1], 27.4%.

Turning to `Cn1nnnc1SCc1ccccc1F`, the inhibition (at 20 µM) was 2.4% (inactive).

In the case of `Cc1ccc(-c2[nH]c(-c3ccc(C(=O)O)cc3)nc2-c2ccccc2)cc1`, the inhibition is 61.6% (inactive) (at 20 µM) and 27.3% under setting [1].

`COc1cc(/C=C2/C(=N)N3C(=NC2=O)SN=C3S(C)(=O)=O)ccc1OS(=O)(=O)c1ccc(C)cc1`: the inhibition (at 20 µM) was 72.4% (active).

Turning to `O=C(Nc1ccc2nc(-c3ccco3)c(-c3ccco3)nc2c1)N1CCCCCC1`, the inhibition is, setting by setting: (at 20 µM) 55.6% (inactive); under setting [1], 19.7%.

Turning to `O=C1NN(c2ccccc2)C(=O)/C1=C/c1ccc(Sc2cccc3ccccc23)o1`, for the setting “at 20 µM”, the inhibition is 71.8% (active).

As to `CC(C)CC1=C/C(=C/c2ccc(-c3ccccc3)o2)C(=O)O1`, the inhibition (at 20 µM) is 51.7% (active).

Take `N/C(CC(=O)NC1CCCCC1)=N\OCC(=O)Nc1ccc(Cl)c(Cl)c1`: the inhibition (at 20 µM) was 1.7% (inactive).

For `Cc1cc(C)cc(OCC(=O)Nc2nc(-c3cccnc3)cs2)c1`, the inhibition (at 20 µM) is -0.2% (inactive).

On to `C=CCn1c(SC(C)C(=O)NCc2ccc3c(c2)OCO3)nnc1C1CCCCC1` (stereo not given), for which, where the note is “at 20 µM”, the inhibition is -0.3% (inactive).

For the compound `CCN(CC)c1ccc(/C=C(\C#N)c2ccccn2)cc1`, the inhibition (at 20 µM) is 19.5% (inactive).

As to `N=C1/C(=C/c2coc3ccccc3c2=O)C(=O)N=C2SC(c3ccco3)=NN12`, the inhibition (at 20 µM) was 114% (active).

On to `COc1ccccc1/C=C1\SC(=S)N(C(C(=O)O)c2ccccc2)C1=O` (stereo not given), for which the inhibition (at 20 µM) is 30.1% (inactive).

Regarding `CC(C)(C)OC(=O)CN1C(=O)S/C(=C\c2ccc(-c3cccc(C(=O)O)c3)o2)C1=O`, the inhibition is 51.8% (inactive) (at 20 µM) and 40.6% under setting [1].

As for `CCOc1ccc(C(Nc2cccnc2)c2cc(Cl)c3cccnc3c2O)cc1` (stereo not given), the inhibition (at 20 µM) was 17.1% (inactive).

Regarding `Cc1ccc(/C=N/NC(=O)c2ccccc2OCc2cccc(Br)c2)o1`, the inhibition (at 20 µM) was -2.8% (inactive).

With `O=C(O)c1cccc(Cn2c(Cl)c(/C=N/NC(=O)c3ccccc3O)sc2=O)c1`, the inhibition (at 20 µM) was 28.1% (inactive).

In the case of `Cc1ccc(/C=C2\SC(=S)N(C3CCS(=O)(=O)C3)C2=O)o1` (stereo not given), for the setting “at 20 µM”, the inhibition is 25.1% (inactive).

With `Cc1ccc(NC(=O)CN2C(=O)S/C(=C\c3ccc(-c4cccc(C(=O)O)c4C)o3)C2=O)cc1C`, the inhibition by setting is: (at 20 µM) 68.7% (inactive); under setting [1], 6.8%.

On to `Cc1cc(O)c(CN(C)C)c2c1C(=O)/C(=C/c1ccco1)O2`, for which the inhibition (at 20 µM) is 29.7% (inactive).

Take `C/C=C\C=C/C(=O)Nc1cccc(C2=NOC3(C2)C[C@H](C(N)=O)N(C(=O)c2ccc(OC)cc2)C3)c1` (stereo not given in full): the inhibition (at 20 µM) was 5.2% (inactive).

Take `COc1cc2c(cc1NC(=S)NC(=O)/C=C/c1ccco1)oc1ccccc12`: the inhibition (at 20 µM) is 67.5% (active).

Consider `CCOC(=O)NC(=O)CSc1nc(C)cc(C(F)(F)F)c1C#N`, for which, under “at 20 µM”, the inhibition is 4.9% (inactive).

In the case of `Cc1ccc(NS(=O)(=O)c2cc(C(=O)N3CCN(C)CC3)ccc2C)cc1`, the inhibition (at 20 µM) is -0.2% (inactive).

Regarding `Clc1cccc(CN2CCN(c3nc4nonc4nc3NC3CC3)CC2)c1`, the inhibition (at 20 µM) was 3.4% (inactive).
